KCNQ2 pot: enhances the rat KCNQ2 potassium channel; actives 0.54% (n = 310,000); AID 2239; CHO-K1 KCNQ2, FluxOR thallium flux fluorescence; active compounds read high; O88943; B-score at 10 µM;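 active = fluorescence ratio B-score at least 3 SD of library B-scores, with initial fluorescence B-score within 3 of them, cut at about 5.3 in these data; same plate scores as AID 2156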;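 note: B-score of peak minus minimum over baseline fluorescence ratio after K+ and Tl+ stimulus; positive B-score means potentiation of KCNQ2 with more thallium influx and brighter signal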
KCNQ2 block: KCNQ2 (rat) channel inhibition. O88943. CHO-K1 KCNQ2, FluxOR thallium flux, 20 min; active compounds read low. B-score at 10 µM. actives 1.1% (n = 310,000);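 active = fluorescence ratio B-score at most minus 3 library SDs, with starting brightness B-score within 2 library SDs, cut at about -5.5 in these data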
KCNQ2 block conf: confirmation of rat KCNQ2 potassium channel inhibitors. shares compounds with KCNQ2 block. KCNQ2-expressing cells, thallium flux, inhibition; active compounds read low. activity change, negative = inhibition, % at 10 µM. actives 57% (n = 1,000);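 note: 0% = vehicle wells and values are ratio percent relative to vehicle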
KCNQ1 spec: human KCNQ1 activity in KCNQ2 inhibitor specificity screen; shares compounds with KCNQ2 block; KCNQ1-expressing cells, FluxOR thallium flux fluorescence; active compounds read low; activity change, negative = inhibition, % at 10 µM; actives 15% (n = 1,000); AID 493026;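 active = activity change at least 3 SD of negative controls below their mean in both duplicate wells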;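 note: CHO cells stably transfected with KCNQ1 and depolarized by potassium stimulus; peak minus minimum fluorescence over baseline after thallium addition; 0% = vehicle negative control and -100% = blank without thallium stimulus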
Target sequence (P51787 whole entry, looked up): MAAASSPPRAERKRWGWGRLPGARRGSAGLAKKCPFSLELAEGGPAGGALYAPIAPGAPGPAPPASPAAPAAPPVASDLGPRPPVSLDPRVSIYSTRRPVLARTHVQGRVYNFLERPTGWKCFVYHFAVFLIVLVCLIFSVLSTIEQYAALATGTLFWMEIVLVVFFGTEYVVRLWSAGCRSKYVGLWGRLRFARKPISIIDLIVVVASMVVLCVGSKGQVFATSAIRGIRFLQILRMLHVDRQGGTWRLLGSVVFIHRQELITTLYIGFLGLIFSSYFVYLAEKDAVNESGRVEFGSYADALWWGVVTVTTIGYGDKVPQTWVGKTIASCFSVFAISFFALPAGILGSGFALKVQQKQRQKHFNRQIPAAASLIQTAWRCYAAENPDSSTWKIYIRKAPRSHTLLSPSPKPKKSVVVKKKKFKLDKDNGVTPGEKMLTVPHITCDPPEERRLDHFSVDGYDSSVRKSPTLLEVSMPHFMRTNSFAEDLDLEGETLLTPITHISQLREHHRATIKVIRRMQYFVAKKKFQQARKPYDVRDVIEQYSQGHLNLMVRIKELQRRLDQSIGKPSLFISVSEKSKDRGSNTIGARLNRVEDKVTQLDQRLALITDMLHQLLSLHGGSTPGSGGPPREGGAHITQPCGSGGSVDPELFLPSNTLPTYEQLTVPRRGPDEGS
CHO parental ctr: counter-screen for KCNQ2 inhibitors: effect in parental CHO cells; shares compounds with KCNQ2 block; thallium flux counter-screen; active compounds read low; activity change, % at 10 µM; actives 14% (n = 1,000);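 note: 0% = vehicle negative controls with stimulus buffer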
KCNQ2 patch conf: rat KCNQ2 inhibition confirmed by electrophysiology; shares compounds with KCNQ2 block; KCNQ2-expressing cells, automated patch clamp current; calls only at 10 µM; actives 49% (n = 550); AID 588531
Starred values were filed as active, the others as inactive; i = inactive; . = no result shown; + = active, no number. The list is not random: actives were taken first. Their share in the collection is about 1.6%. Unless noted, the rule behind the calls is not given here.

SMILES	KCNQ2 pot	KCNQ2 block	KCNQ2 block conf	KCNQ1 spec	CHO parental ctr	KCNQ2 patch conf
CCOC(=O)c1cnc(-n2nc(C)cc2C)nc1NC	0.03	i	.	.	.	.
CC(=O)c1cccc(NC(=O)N2C3CCCC2CC(NC(=O)C2CC2)C3)c1 (stereo not drawn)	0.23	i	.	.	.	.
CN(C)S(=O)(=O)c1cccc(C(=O)NCC(C)(C)CNC(=O)c2cccc(S(=O)(=O)N(C)C)c2)c1	0.11	i	.	.	.	.
Cc1cccc(-c2noc(CN(C)S(=O)(=O)c3cc(Cl)ccc3Cl)n2)c1	-11	-11*	i	i	i	.
Cc1ccccc1CNC(=O)c1ccccc1N(C)S(=O)(=O)c1ccccc1	-6.7	-6.7*	-40%*	-36%*	-28%*	+
Cc1cc(C)c(NC(=O)/C(=C/c2ccccc2)c2ccccc2)c(C)c1	-7.5	-7.5*	i	i	i	.
O=C(c1cc(-c2ccccc2)nc2ccccc12)N1CCc2ccccc2C1	-7.8	-7.8*	-28%*	i	i	+
Cc1cccc(NCc2nc3ccccc3n2Cc2ccccc2)c1	-8.4	-8.4*	i	i	i	.
CCOC(=O)c1c(NC(=S)Nc2ccc(F)cc2)sc2c1CCC2	-7	-7*	i	i	i	.
Nc1cc(N)nc(SCC(=O)Nc2ccccc2N2CCOCC2)n1	1.1	i	.	.	.	.
C/C(=N\NC(=O)c1nnn(-c2nonc2N)c1CSc1ccccc1)c1ccc2c(c1)OCO2	.	i	.	.	.	.
Cc1cnn(C(=O)c2cc(-c3ccccn3)nc3ccc(Cl)cc23)c1	.	i	.	.	.	.
N=c1c2c(-c3ccccc3)c(-c3ccccc3)n(Cc3ccco3)c2ncn1CCCO	.	i	.	.	.	.
Cc1cc(C)n(C(=O)c2c([N+](=O)[O-])c(C)nn2C)n1	0.67	i	.	.	.	.
N#Cc1ccc(Oc2cnccn2)cc1	0.93	i	.	.	.	.
CC1CN(c2ccccc2)CCN1C(=O)c1cc(COc2c(F)cccc2F)on1 (stereo not drawn)	1.3	i	.	.	.	.
CC(C)C[C@@H](CO)N1CCN(Cc2ccc([N+](=O)[O-])cc2)CCC1=O	.	i	.	.	.	.
Cc1cccc(OCc2nnc(SCC(=O)N3c4ccccc4CCc4ccccc43)o2)c1	-7.3	-7.3*	i	i	i	.
CCN(CC)C(=O)C1CCN(C(=O)c2oc3ccc(C)cc3c2C)CC1	.	i	.	.	.	.
Cn1ncc(Cl)c1C(=O)N/N=C/c1ccccn1	.	i	.	.	.	.
CCOc1ccc2nc(NC(=O)Cn3[nH]c(=O)c4ccccc4c3=O)sc2c1	0.58	i	.	.	.	.
O=C(CCn1c(=O)[nH]c2ccsc2c1=O)N(CCc1ccccc1)Cc1ccccc1	-7.4	-7.4*	-26%*	i	i	+
COc1ccc(C(=O)NNc2ccccc2)cc1	.	i	.	.	.	.
COc1ccccc1CNCC(O)(c1ccc(Cl)cc1)c1ccc(Cl)cc1	.	i	.	.	.	.
C=CCn1c(=O)c(C(=O)NC(C)c2ccccc2)c(O)c2ccccc21 (stereo not drawn)	-8.2	-8.2*	-30%*	i	i	i
SMILES	KCNQ2 pot	KCNQ2 block	KCNQ2 block conf	KCNQ1 spec	CHO parental ctr	KCNQ2 patch conf
CCOc1ccc(C(C)NC(=S)NC2CCCCC2)cc1OCC (stereo not drawn)	2.3	i	.	.	.	.
COc1ccc(F)cc1C(=O)C1CCCN(C(=O)C2=C(C)OCCO2)C1 (stereo not drawn)	2.1	i	.	.	.	.
O=Nc1[nH]c(=O)c(/C=C(\O)c2ccccc2)nc1NO	2	i	.	.	.	.
COc1cccc(OC)c1OCc1cc(C2C3CCCC=C3C(C#N)=C(N)C2(C#N)C#N)c(C)cc1C (stereo not drawn)	-11	-11*	i	i	i	.
Cc1ccccc1NC(=O)COc1ccccc1C	.	i	.	.	.	.
COc1ccc(CC(=O)NNc2ncnc3c2cnn3Cc2ccccc2)cc1OC	.	i	.	.	.	.

Screens: PubChem BioAssay, Johns Hopkins Ion Channel Center
